# AF4-AF9 inh – MLL-AF4/AF9 protein interaction inhibition; inhibition, % at 10 µM; P42568; AID 651704; hit rate 0.47% among 350,000; AlphaScreen, biotin-AF4 peptide binding to FLAG-AF9;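 active = every replicate reaching a set inhibition limit, whatever the replicate mean, cut at about 25% in these data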;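 note: 0% = plate neutral control median and 100% = total signal loss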
# Target sequence (P42568 whole entry, looked up): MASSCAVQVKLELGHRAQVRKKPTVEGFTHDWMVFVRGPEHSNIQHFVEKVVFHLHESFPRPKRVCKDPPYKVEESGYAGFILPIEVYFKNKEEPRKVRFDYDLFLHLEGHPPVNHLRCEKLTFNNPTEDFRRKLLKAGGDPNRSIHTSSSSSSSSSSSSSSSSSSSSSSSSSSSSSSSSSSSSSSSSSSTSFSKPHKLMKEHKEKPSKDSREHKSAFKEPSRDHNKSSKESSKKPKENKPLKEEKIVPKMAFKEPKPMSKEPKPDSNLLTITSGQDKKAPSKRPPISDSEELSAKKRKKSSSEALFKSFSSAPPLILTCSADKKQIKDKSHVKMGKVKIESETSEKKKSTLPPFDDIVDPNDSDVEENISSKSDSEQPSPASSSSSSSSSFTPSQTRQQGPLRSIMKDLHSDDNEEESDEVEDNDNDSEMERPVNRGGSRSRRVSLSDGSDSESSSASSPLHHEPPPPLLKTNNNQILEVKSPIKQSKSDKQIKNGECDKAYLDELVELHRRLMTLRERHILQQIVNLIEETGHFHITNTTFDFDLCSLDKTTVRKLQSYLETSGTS
# rRNA inh HTS – inhibits bacterial ribosomal RNA function over humanized ribosomes; E. coli WT GFP vs humanized-ribosome RFP mutants, fluorescence, 24 h; active compounds read low; DMSO median 0, no signal -100; GFP signal change (wild-type ribosome), % (no concentration beside the values); hit rate 1.6% among 350,000;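 active = significant combined selectivity score with lowered wild-type GFP, culture density cut under 30%, mutant RFP and density less affected; inactive = any of these conditions unmet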
# esBAF inh – inhibitors of esBAF chromatin remodeling in mouse ES cells; Bmi1-luciferase knock-in reporter, 24 h; 100% = twice the neutral-well signal; hit rate 2% among 350,000; AID 602393; reporter increase, % at 12.5 µM; in the data active = activation above about 40%;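 note: 0% = median of the plate's neutral control wells and 100% = double that signal; a rise in the Bmi1 reporter signal indicates esBAF inhibition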
# MITF act – increases MITF-driven TRPM1 promoter luciferase signal; activation, % at 12.5 µM; hit rate 0.75% among 300,000; SK-MEL-5 TRPM1-promoter luciferase, 24 h; % of positive control, neutral wells = 0; AID 588334;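 active = mean activation of at least 80% with every replicate also reaching 80%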;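 note: 0% = neutral control wells and 100% = parthenolide positive control wells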
# Wnt act – Wnt/beta-catenin pathway activation; Wnt/beta-catenin reporter cell assay, activator, plate reader; activation, % at 9.35 µM; hit rate 1.2% among 300,000; in the data active = activation above about 30%, passing the limit was not always enough;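 note: 0% = neutral control wells and 100% = positive control wells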
# The depositor's hits bear a star; ? = inconclusive; / = not tested or not shown. Rows were chosen to be rich in hits. Some 3.7% of all compounds tested hit in one or more screens of this group.
SMILES,AF4-AF9 inh,rRNA inh HTS,esBAF inh,MITF act,Wnt act
Cc1cc(C(=O)COC(=O)c2ccc(F)cc2F)c(C)n1C1CC1,-6,3,40,118*,11
N/C(=N\OC(=O)c1ccc(Br)cc1)c1cccc([N+](=O)[O-])c1,-12,11,72*,48,4
O=C(Nc1ccc(F)cc1)C(Sc1nnc2ccccn12)c1ccccc1 (stereo not drawn),49*,-12,/,-8,-2
Cc1[nH]c2ccccc2c1C(=O)CN1CCCCC1C (stereo not drawn),/,/,-3,-3,0
Cc1cc(S(=O)(=O)N2CCN(c3ccccc3O)CC2)c(C)s1,7,-4,-7,6,-3
COc1ccc(C(=O)C[n+]2ccc3c(c2)nc(-c2ccc(OC)cc2OC)n3C)cc1,/,/,0,-30,0
N/C(=N\OC(=O)c1ccco1)c1cccc(Br)c1,/,/,8,56,50*
C#CCSc1nnc(-c2ccc(O)cc2)o1,1,-3,69*,?,46*
CC(=O)c1ccc(S(=O)(=O)NCCC(=O)OC(C)C(=O)Nc2ccc(F)cc2)cc1 (stereo not drawn),0,5,/,-1,-1
O=C(N/N=C/c1ccccn1)c1ccc(NC(=O)c2ccc(F)cc2)cc1,2,-10,6,-3,1
COc1cccc(NC(=O)CSc2nc3c(sc4ccccc43)c(=O)n2CCCN2CCCC2)c1,21,-1,-8,-98,9
CCOC(=O)c1cnc(SCc2nc(N)nc(Nc3ccccc3)n2)nc1N,/,/,4,49,0
COc1ccc(-n2c(CCC(=O)O)ccc2-c2ccccc2)cc1,-2,-25*,11,1,0
C[C@H](CO)N1C[C@H](C)[C@H](CN(C)CC2CC2)Oc2ccc(NS(=O)(=O)c3ccccc3)cc2C1=O,-2,3,2,/,/
CCOC(=O)c1nn(-c2ccc(C)cc2)cc1C(=O)c1ccccc1,/,/,79*,/,/
C/C(=N\NC(=O)c1cc(-c2ccc(C)s2)[nH]n1)c1ccncc1,0,-15*,9,42,1
COc1cccc(NC(=O)C[C@@H]2CC[C@@H]3[C@@H](COc4ccc(NC(=O)C5CCC5)cc4C(=O)N3C)O2)c1,/,-1,/,/,/
CC(C)CNC(=O)C1C2C=CC(C2)C1C(=O)O (stereo not drawn),/,/,-13,-1,1
CCOC(=O)C(CC)/C(C)=N/NC(=O)c1ccccc1[N+](=O)[O-] (stereo not drawn),/,/,-3,-11,/
O=C(Nc1sc2c(c1C(=O)O)CCCCC2)c1ccco1,/,/,11,/,/
O=C(NC(=S)NNC(=O)c1ccccc1F)c1cccnc1,-1,-19*,/,/,0
C=CCSc1ncc(-c2ccccc2)cn1,0,-4,50*,73,?
C[C@@H]1C[C@@H]2OC(=O)[C@]3(C)[C@H]2[C@@H](OC3(C)O)[C@]2(C)C(=O)C=C[C@H]12 (stereo partly drawn),-2,3,-3,4,11
O=C(c1ccco1)N1CCn2c1nc1ccccc12,/,/,46*,/,/
c1ccc(-n2nnc(-c3cccnc3)n2)cc1,2,9,58*,91*,28
SMILES,AF4-AF9 inh,rRNA inh HTS,esBAF inh,MITF act,Wnt act
CCN(N=O)c1ccc(C=C2C=Cc3ccccc32)cc1,5,-3,/,97*,41*
CC(=O)c1ccc(NC(=O)Nc2ccc(S(=O)(=O)N3CCCC3)cc2)cc1,1,-28*,-4,-1,1
CNc1cc(-c2ccc(OC)nc2)ncn1,1,9,50*,/,20
O=c1[nH]c(-c2cccnc2)nc2ccccc12,/,/,-5,2,-4
Nc1nc(SCC(=O)Nc2ccccc2)[nH]c(=O)c1-c1ccccc1,-22,-3,17,4,-3
Clc1cccc(CNc2ccn3nc(-c4cccs4)cc3n2)c1,-3,-58,59*,/,49*
CC(=O)c1c(C)[nH]c(C(=O)COC(=O)c2cccnc2Cl)c1C,5,4,52*,26,16
C/C(=N/Nc1ccc([N+](=O)[O-])cc1)c1ccc(C)cc1C,9,-10,38,70,14
Cc1noc(C)c1NC(=O)N[C@H]1C=C[C@@H](CC(=O)NCCCN(C)C)O[C@H]1CO,1,1,-2,/,/
C=CCc1c(C)nc2ccc(C(=O)OCC)cc2c1Cl,0,-25,53*,44,2
O=C(NNC(=O)C1C2C=CC(C2)C1C(=O)O)c1ccccc1O (stereo not drawn),-2,3,0,4,-1
